Test systems include SK-MEL-2 melanoma; EKVX NSCLC; SN12C renal; UO-31 renal; TK-10 renal; ACHN renal; CAKI-1 renal; A498 renal; CCRF-CEM leukemia; MOLT-4 leukemia; SR leukemia; RPMI-8226 leukemia; OVCAR-8 ovarian; OVCAR-5 ovarian; OVCAR-4 ovarian; SK-OV-3 ovarian; OVCAR-3 ovarian; HS 578T breast; NCI/ADR-RES ovarian; IGROV1 ovarian.
Test in all cases: NCI-60 one-dose screen, 48 h (100 = growth as untreated, 0 = no growth, -100 = all killed)
Holding throughout (settings): 10 µM unless noted

Compounds without any hit were thinned out: in the full panel of roughly 83,000, 20% have a hit.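 Step 1: grow cells in 96-well plates. Step 2: add test compound at a single concentration. Step 3: incubate 48 h. Step 4: record percent growth.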 A number with no mark means an inactive call. The source made the active and inactive calls. Rule for the calls: active = growth percent below 10; inactive = the rest.

Take `Cc1cccc2cc(/C=C/C(=O)/C=C/c3ccc(Cl)cc3)c(=O)[nH]c12`: the growth in the test with SK-MEL-2 melanoma was 91%; in the test with EKVX NSCLC it was 62.5%; in the test with SN12C renal it was 47.6%; with UO-31 renal it was 69.7%; with TK-10 renal, 105%; in the test with ACHN renal it was 60.5%. For the same compound, the growth was 91.1% in the test with CAKI-1 renal; 63.1% in the test on A498 renal; 14.7% in the test on CCRF-CEM leukemia; 32.4% with MOLT-4 leukemia; 0.572% (active) with SR leukemia; 6.05% (active) in the test with RPMI-8226 leukemia. The growth in the test with OVCAR-8 ovarian is 21.8%; in the test on OVCAR-5 ovarian, 84.8%; with OVCAR-4 ovarian, 58%; in the test with SK-OV-3 ovarian, 91.5%; in the test with OVCAR-3 ovarian, 13.9%; in the test on HS 578T breast it was 50.9%. Also, in the test on NCI/ADR-RES ovarian, the growth was 94.8%.

On to `CC(C)N(Cc1ccc(CN(C(=O)CCl)C(C)C)cc1)C(=O)CCl`, for which the growth was 44.9% in the test on SK-MEL-2 melanoma; 82.6% in the test on EKVX NSCLC; 15.4% in the test with SN12C renal; -83.6% (active) with UO-31 renal; 70.5% in the test with TK-10 renal; 5.84% (active) in the test with ACHN renal. Further, the growth in the test on CAKI-1 renal was 33.6%; with A498 renal, 88.2%; in the test with CCRF-CEM leukemia it was -29.4% (active); in the test on MOLT-4 leukemia, 8.54% (active); with SR leukemia it was 8.59% (active); in the test with RPMI-8226 leukemia, 1.57% (active). The growth in the test on OVCAR-8 ovarian is -12.9% (active); in the test with OVCAR-5 ovarian it was 4.12% (active); with OVCAR-4 ovarian, 26.4%; with SK-OV-3 ovarian, 49.7%; in the test on IGROV1 ovarian, -49.3% (active); in the test on OVCAR-3 ovarian, -76.1% (active). Besides, the growth in the test on HS 578T breast was 59.3%; in the test on NCI/ADR-RES ovarian, 4.6% (active).

As for `CCCCn1c(=O)c(C2CNC(=O)c3ccccc3N2)cc2ccccc21` (configuration not stated), the growth is 106% with SK-MEL-2 melanoma; 103% with EKVX NSCLC; 85.7% with SN12C renal; 93.1% in the test on UO-31 renal; 109% with TK-10 renal; 98.2% with ACHN renal. In addition, the growth was 85.8% with CAKI-1 renal; 88.7% in the test with A498 renal; 110% with CCRF-CEM leukemia; 46.4% in the test with MOLT-4 leukemia; 102% with SR leukemia; 109% in the test with RPMI-8226 leukemia. The growth in the test on OVCAR-8 ovarian was 114%; in the test on OVCAR-5 ovarian it was 96.3%; in the test with OVCAR-4 ovarian, 103%; with SK-OV-3 ovarian, 97.2%; in the test with OVCAR-3 ovarian, 99.7%; in the test on HS 578T breast it was 94.6%. In the test with NCI/ADR-RES ovarian, the growth was 100%.

`CCOc1ccc(/C=C/C=N/NC(N)=S)cc1`: the growth was 108% in the test with SK-MEL-2 melanoma; 95.5% in the test with EKVX NSCLC; 80.4% with SN12C renal; 38.3% in the test on UO-31 renal; 74.1% in the test on TK-10 renal; 80.2% in the test on ACHN renal. Besides, the growth is 83.9% in the test on CAKI-1 renal; 77.7% with A498 renal; 62.6% in the test on CCRF-CEM leukemia; 35.8% in the test on MOLT-4 leukemia; 70.4% with SR leukemia; 39.7% in the test on RPMI-8226 leukemia. Also, the growth in the test on OVCAR-8 ovarian is 100%; with OVCAR-5 ovarian, 90.9%; with OVCAR-4 ovarian, 73.2%; in the test on SK-OV-3 ovarian it was 110%; in the test with IGROV1 ovarian it was 53.5%; in the test on OVCAR-3 ovarian, 73.7%. Besides, the growth was 95.3% in the test with HS 578T breast and 82.6% in the test with NCI/ADR-RES ovarian.

As for `O=C(O)c1ccc(-n2cc(CNc3ccc(C(F)(F)F)cc3)c(-c3ccccc3)n2)cc1`, the growth was 93.8% with SK-MEL-2 melanoma; 91.8% in the test with EKVX NSCLC; 94.6% in the test with SN12C renal; 80.5% with UO-31 renal; 110% with TK-10 renal; 88.9% with ACHN renal. Also, the growth with CAKI-1 renal was 87.2%; in the test with A498 renal, 87.6%; in the test with CCRF-CEM leukemia, 91.4%; with MOLT-4 leukemia, 76.5%; with SR leukemia it was 84.1%; in the test on RPMI-8226 leukemia, 76.6%. Also, the growth is 79.8% with OVCAR-8 ovarian; 119% in the test with OVCAR-5 ovarian; 95.4% in the test with OVCAR-4 ovarian; 111% with IGROV1 ovarian; 96.1% in the test with OVCAR-3 ovarian; 93.7% with HS 578T breast. In addition, the growth in the test with NCI/ADR-RES ovarian was 101%.

With `CCOC(=O)/C=C\C(=O)NC(N)=O`, the growth with SK-MEL-2 melanoma was 101%; in the test with EKVX NSCLC it was 98.8%; with SN12C renal, 103%; with UO-31 renal it was 90.8%; with TK-10 renal, 97.8%; with ACHN renal it was 112%. Further, the growth was 96% with CAKI-1 renal; 107% in the test with A498 renal; 93.9% in the test on CCRF-CEM leukemia; 86.5% with MOLT-4 leukemia; 97.3% in the test with SR leukemia; 98.5% with RPMI-8226 leukemia. Further, the growth with OVCAR-8 ovarian is 104%; in the test on OVCAR-5 ovarian, 113%; in the test with OVCAR-4 ovarian, 120%; in the test with SK-OV-3 ovarian, 95.9%; in the test on IGROV1 ovarian, 104%; in the test on OVCAR-3 ovarian, 110%. Moreover, the growth is 102% in the test on HS 578T breast and 106% with NCI/ADR-RES ovarian.

In the case of `CCSc1nnc(Nc2ccc(C(C)C)cc2)s1`, the growth is 41.3% in the test with SK-MEL-2 melanoma; 80.5% with EKVX NSCLC; 76.7% with SN12C renal; 39.5% with UO-31 renal; 96.1% in the test on TK-10 renal; 91.1% with ACHN renal. Further, the growth with CAKI-1 renal was 83.7%; in the test with A498 renal, 111%; in the test with CCRF-CEM leukemia it was 70.6%; in the test with MOLT-4 leukemia, 66.3%; in the test with SR leukemia it was 69.4%; in the test with RPMI-8226 leukemia, 72.2%. In addition, the growth is 109% with OVCAR-8 ovarian; 87.1% with OVCAR-5 ovarian; 84% in the test on OVCAR-4 ovarian; 104% with SK-OV-3 ovarian; -7.13% (active) in the test on IGROV1 ovarian; 106% in the test on OVCAR-3 ovarian. Moreover, the growth with HS 578T breast is 132%; in the test with NCI/ADR-RES ovarian it was 87.6%.

Turning to `OCc1c(-c2ccccc2)nc2sccn12`, the growth in the test with SK-MEL-2 melanoma was 108%; in the test with EKVX NSCLC it was 86.9%; in the test with SN12C renal, 105%; with UO-31 renal, 94.8%; with TK-10 renal, 106%; in the test with ACHN renal, 98.4%. Also, the growth in the test with CAKI-1 renal is 96.6%; in the test with A498 renal, 95.9%; in the test on CCRF-CEM leukemia, 17.9%; in the test with MOLT-4 leukemia it was 117%; in the test on SR leukemia it was 103%; in the test on RPMI-8226 leukemia it was 111%. Further, the growth was 67.5% with OVCAR-8 ovarian; 109% in the test on OVCAR-5 ovarian; 103% in the test on OVCAR-4 ovarian; 110% with SK-OV-3 ovarian; 88.2% with IGROV1 ovarian; 116% in the test on OVCAR-3 ovarian. The growth was 77.7% in the test on HS 578T breast and 105% in the test with NCI/ADR-RES ovarian.

Values taken from PubChem BioAssay (NCI).
